For 155 variants, enrichment ratio results are on record in a collection of fitness landscapes (doi:10.1126/science.1257360).

Sequences and labels used below:
B1: PhoQ; a variant is named by its letters at X, in order, P23837 (parent)
chain: MKKLLRLFFPLSLRVRFLLATAAVVLVLSLAYGMVALIGYSVSFDKTTFRLLRGESNLFYTLAKWENNKLHVELPENIDKQSPTMTLIYDENGQLLWAQRDVPWLMKMIQPDWLKSNGFHEIEADVNDTSLLLSGDHSIQQQLQEVREDDDDAEMTHSVAVNVYPATSRMPKLTIVVVDTIPVELKSSYMVWSWFIYVLSANLLLVIPLLWVAAWWSLRPIEALAKEVRELEEHNRELLNPATTRELTSLVRNLNRLLKSERERYDKYRTTLTDLTHSLKTPLXXLQXXLRSLRSEKMSVSDAEPVMLEQISRISQQIGYYLHRASMRGGTLLSRELHPVAPLLDNLTSALNKVYQRKGVNISLDISPEISFVGEQNDFVEVMGNVLDNACKYCLEFVEISARQTDEHLYIVVEDDGPGIPLSKREVIFDRGQRVDTLRPGQGVGLAVAREITEQYEGKIVAGESMLGGARMEVIFGRQHSAPKDE

Whole data set: some 140,000 sequences, median “enrichment ratio after two sorts for PhoP signalling” near 0, cut for the highest 2% near 11. Only a selection was taken, and the highest values are over-represented in it overall.

The assay covers variants of B1. The experiment in a line: enrichment ratio after two sorts for PhoP signalling (ratio (wild type AVST 3.29)); higher = more functional. Conditions: with PhoP (E. coli).
As to FFRA, the enrichment ratio is no more than 0.25.

With LYHH, the enrichment ratio is no more than 0.25.

For EIFG, the enrichment ratio is no more than 0.25.

MAWN: the enrichment ratio stood at 23.5.

As for MAWL, the enrichment ratio turned out to be 12.

As for FPWN, the enrichment ratio was no more than 0.25.

In the case of QPWL, the enrichment ratio is no more than 0.25.

NAWN: the enrichment ratio was no more than 0.25.

For TPWN, the enrichment ratio was no more than 0.25.

In the case of QRWL, the enrichment ratio is no more than 0.25.

KAWN: the enrichment ratio is no more than 0.25.

Consider MAWI, for which the enrichment ratio turned out to be 8.24.

FCWL: the enrichment ratio is no more than 0.25.

QSWL: the enrichment ratio is 11.6.

Take QQWN: the enrichment ratio amounted to 13.8.

Consider YELN, for which the enrichment ratio came to 2.61.

Consider KINA, for which the enrichment ratio is no more than 0.25.

For IDLY, the enrichment ratio was no more than 0.25.

As for SGPA, the enrichment ratio was no more than 0.25.

Take TVIM: the enrichment ratio is no more than 0.25.

As for ALLC, the enrichment ratio is 1.19.

With SWSV, the enrichment ratio was no more than 0.25.

Take LKFM: the enrichment ratio is no more than 0.25.

With FEFH, the enrichment ratio was no more than 0.25.

Regarding QEYN, the enrichment ratio was no more than 0.25.

Turning to QIWN, the enrichment ratio was found to be 27.2.

As for QIYN, the enrichment ratio is 20.5.

For QVWL, the enrichment ratio stood at 1.05.

As for QQQL, the enrichment ratio is no more than 0.25.

QRYN: the enrichment ratio is no more than 0.25.

Turning to QPWN, the enrichment ratio was no more than 0.25.

In the case of QQNL, the enrichment ratio is 14.9.

As to QQRL, the enrichment ratio was no more than 0.25.

QQEL: the enrichment ratio was no more than 0.25.

On to QQWL, for which the enrichment ratio came to 11.7.

In the case of QRWN, the enrichment ratio was no more than 0.25.

For LCAS, the enrichment ratio was no more than 0.25.

AWQV: the enrichment ratio was no more than 0.25.

Consider QRPC, for which the enrichment ratio is no more than 0.25.

Take IARV: the enrichment ratio was no more than 0.25.

With HCSE, the enrichment ratio was no more than 0.25.

Consider YKNC, for which the enrichment ratio is no more than 0.25.

HYGG: the enrichment ratio was no more than 0.25.

For ESAV, the enrichment ratio worked out at 2.02.

For LFIM, the enrichment ratio is no more than 0.25.

With WQAC, the enrichment ratio was no more than 0.25.

Regarding MMIC, the enrichment ratio is no more than 0.25.

On to TQCV, for which the enrichment ratio was 10.8.

Regarding TQPI, the enrichment ratio was no more than 0.25.

On to TQCG, for which the enrichment ratio came to 14.9.

Regarding TQCA, the enrichment ratio was determined as 17.6.

With TQNE, the enrichment ratio is no more than 0.25.

For TQCE, the enrichment ratio was 87.9.

As for TQAI, the enrichment ratio came out at 3.21.

As to FQCG, the enrichment ratio came to 1.7.

For the variant TQIE, the enrichment ratio is no more than 0.25.

As for DWCG, the enrichment ratio is no more than 0.25.

On to TQCS, for which the enrichment ratio was 15.1.

For the variant TQCP, the enrichment ratio is no more than 0.25.

As for HAWL, the enrichment ratio is no more than 0.25.

Consider SAVY, for which the enrichment ratio was 1.85.

As to QKIT, the enrichment ratio is no more than 0.25.

Regarding GSFP, the enrichment ratio was no more than 0.25.

On to DITR, for which the enrichment ratio is no more than 0.25.

Regarding PWHF, the enrichment ratio was no more than 0.25.

As to MSDL, the enrichment ratio was no more than 0.25.

For NNLP, the enrichment ratio was no more than 0.25.

For the variant RETI, the enrichment ratio was no more than 0.25.

For the variant HCYR, the enrichment ratio was no more than 0.25.

For the variant RHMQ, the enrichment ratio is no more than 0.25.

With WQYV, the enrichment ratio is no more than 0.25.

For RTWF, the enrichment ratio was no more than 0.25.

Take TQCI: the enrichment ratio stood at 16.

As to TQRL, the enrichment ratio was no more than 0.25.

TQTH: the enrichment ratio was 6.85.

For TQCQ, the enrichment ratio is 27.8.

On to TQCL, for which the enrichment ratio turned out to be 12.5.

Consider TQYK, for which the enrichment ratio is no more than 0.25.

Regarding TQYS, the enrichment ratio was 12.5.

TQCK: the enrichment ratio was determined as 1.24.

Take TQQP: the enrichment ratio is no more than 0.25.

In the case of SQYS, the enrichment ratio was no more than 0.25.

As for FQCQ, the enrichment ratio was no more than 0.25.

With TQEL, the enrichment ratio was no more than 0.25.

For the variant WRPN, the enrichment ratio is no more than 0.25.

For GCIS, the enrichment ratio turned out to be 2.07.

In the case of PPWA, the enrichment ratio was no more than 0.25.

Take HQSY: the enrichment ratio is no more than 0.25.

For the variant RKAR, the enrichment ratio was no more than 0.25.

MEHS: the enrichment ratio is no more than 0.25.

Regarding EHIP, the enrichment ratio was no more than 0.25.

As to TQSA, the enrichment ratio is 19.8.

Take NVSA: the enrichment ratio is no more than 0.25.

Take TQYI: the enrichment ratio is no more than 0.25.

HDSA: the enrichment ratio was no more than 0.25.

Take TQCT: the enrichment ratio turned out to be 12.5.

Turning to TQWI, the enrichment ratio turned out to be 1.91.

For TQWA, the enrichment ratio came to 17.1.

Turning to NQYE, the enrichment ratio is no more than 0.25.

With TQSK, the enrichment ratio was no more than 0.25.

On to TQYE, for which the enrichment ratio stood at 35.7.

As to WQCT, the enrichment ratio was no more than 0.25.

With RNCT, the enrichment ratio is no more than 0.25.

With GFAI, the enrichment ratio was no more than 0.25.

Regarding GLPN, the enrichment ratio was no more than 0.25.

On to GAFM, for which the enrichment ratio was no more than 0.25.

In the case of EVEQ, the enrichment ratio is no more than 0.25.

FEQI: the enrichment ratio was no more than 0.25.

Consider YIWG, for which the enrichment ratio was no more than 0.25.

As to TQRK, the enrichment ratio is no more than 0.25.

Turning to TQTG, the enrichment ratio was found to be 5.83.

Take TQSI: the enrichment ratio came to 11.7.

On to WSSI, for which the enrichment ratio was no more than 0.25.

Consider TEFF, for which the enrichment ratio came out at 6.49.

As for MCRI, the enrichment ratio was no more than 0.25.

MELE: the enrichment ratio was no more than 0.25.

MEVE: the enrichment ratio is no more than 0.25.

For HPLE, the enrichment ratio was no more than 0.25.

Consider TEVE, for which the enrichment ratio turned out to be 11.6.

With TELE, the enrichment ratio amounted to 11.2.

TEYE: the enrichment ratio was no more than 0.25.

For the variant RSQR, the enrichment ratio was no more than 0.25.

With YMEV, the enrichment ratio is no more than 0.25.

As to GDVI, the enrichment ratio came to 20.

As for GDTV, the enrichment ratio turned out to be 13.7.

Take GDDV: the enrichment ratio was no more than 0.25.

As for GDNY, the enrichment ratio was no more than 0.25.

Take TDVI: the enrichment ratio was 11.8.

In the case of GDIV, the enrichment ratio came to 8.68.

With GDYM, the enrichment ratio is no more than 0.25.

Take GDTM: the enrichment ratio stood at 4.42.

For the variant GDVA, the enrichment ratio is no more than 0.25.

For GDVM, the enrichment ratio worked out at 28.9.

For FDVI, the enrichment ratio is no more than 0.25.

As for LTVI, the enrichment ratio was no more than 0.25.

With INWI, the enrichment ratio is no more than 0.25.

Take VNRI: the enrichment ratio is no more than 0.25.

As for NHGQ, the enrichment ratio is no more than 0.25.

For MSWY, the enrichment ratio came out at 5.91.

In the case of SPRG, the enrichment ratio is no more than 0.25.

Regarding PPYC, the enrichment ratio was no more than 0.25.

For the variant HEPW, the enrichment ratio is no more than 0.25.

In the case of EAAS, the enrichment ratio is no more than 0.25.

SSIV: the enrichment ratio came out at 14.2.

On to SSWV, for which the enrichment ratio was 0.518.

For the variant SSPV, the enrichment ratio came out at 1.03.

Turning to SSID, the enrichment ratio is no more than 0.25.

SSII: the enrichment ratio came out at 16.3.

Take KSII: the enrichment ratio is no more than 0.25.

SPAV: the enrichment ratio is no more than 0.25.

With KSIV, the enrichment ratio is no more than 0.25.

With SSMV, the enrichment ratio turned out to be 18.9.

As to SSAE, the enrichment ratio was 10.5.

For the variant SSAV, the enrichment ratio is 12.9.

Take SSYV: the enrichment ratio came to 1.11.
